S1P4 antagonist: blocks the human S1P4 receptor | O95977 | S1P4-expressing cells, antagonist mode, reporter read-out | inhibition, % at 4.98 µM | 0.26% of 220,000 active | AID 1510; in the data active = inhibition above about 29%;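 note: 0% = wells stimulated with agonist and 100% = vehicle wells without agonist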
HSF1 inh: HSF1 inhibition; NIH3T3-HGL HSE-luciferase, MG132-induced, luminescence 8 h; hits give low values; 0.77% of 300,000 active; activity change, negative = inhibition, % at 7.5 µM (by protocol); AID 2098;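 active = more than half of replicate wells show activity change below -50%, luminescence cut by over half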;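 note: luciferase reports HSF-1 transcriptional activity via heat shock element; 0% = median of DMSO wells and -100% = zero luminescence signal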
HSF1 activator: increases HSF-1 driven luciferase reporter signal. NIH3T3-HGL HSF-1 luciferase reporter, MG132, 8 h; 100% = twice DMSO control signal. activation, % at 9 µM. 1.7% of 300,000 active;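 active = mean replicate activation of at least 50% with a set share of replicates each reaching 50%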;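 note: 0% = median of the neutral control wells and 100% = twice that signal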
S1P3 antagonist: blocks the human S1P3 receptor; Q99500; 0.27% of 170,000 active; CHO S1P3 NFAT-BLA reporter, FRET fluorescence, antagonist mode; inhibition, % at 4.98 µM; AID 485;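 active = inhibition above the plate cutoff, the mean inhibition of test wells on that plate plus 3 SD, cut at about 28% in these data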;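 note: cells challenged with S1P at its EC80 of 0.8 µM; blue over green emission ratio from cleaved BLA substrate after 4 h stimulation; 0% = S1P-stimulated wells and 100% = unstimulated DMSO-only wells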
Target sequence (Q99500 whole entry, looked up): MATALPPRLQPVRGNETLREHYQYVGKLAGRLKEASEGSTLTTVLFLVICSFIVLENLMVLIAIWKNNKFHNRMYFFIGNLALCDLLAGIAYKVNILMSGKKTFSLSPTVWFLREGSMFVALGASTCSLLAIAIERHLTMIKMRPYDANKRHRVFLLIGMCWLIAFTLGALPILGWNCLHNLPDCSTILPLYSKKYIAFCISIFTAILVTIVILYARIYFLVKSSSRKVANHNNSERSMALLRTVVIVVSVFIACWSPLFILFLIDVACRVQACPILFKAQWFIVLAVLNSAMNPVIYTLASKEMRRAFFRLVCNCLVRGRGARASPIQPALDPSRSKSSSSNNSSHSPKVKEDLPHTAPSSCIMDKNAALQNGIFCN
Hsp70 activator: Hsp70 transcriptional activation, primary screen; HeLa Hsp70 promoter luciferase reporter, luminescence; scaled: vehicle 0, proteasome-inhibitor control 100%; activation, % at 10 µM; 0.04% of 200,000 active; AID 1203;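 active = activation above the mean across all tested compounds plus 3 SD, cutoff set per campaign, cut at about 5.5% in these data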;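 note: 100% = MG132 at 30 µM as the positive control and 0% = DMSO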
S1P4 ag: activates the human S1P4 receptor; O95977; 0.35% of 220,000 active; activation, % at 4.98 µM; S1P4-expressing cell line, agonist reporter assay; in the data active = activation above about 11%;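 note: 0% = DMSO vehicle and 100% = reference agonist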
Starred values were filed as active, the others as inactive; · = not tested or not shown. In the library only some 2.9% were active in any assay of this set; here they are far more common.

SMILES	S1P4 antagonist	HSF1 inh	HSF1 activator	S1P3 antagonist	Hsp70 activator	S1P4 ag
CC(C)(C)NC(=O)C(=O)N/N=C/c1ccc(Br)cc1	-2.6	10.6	12.6	·	0.1	2.7
Cc1cc(C)c(NC(=O)CNC(=O)c2cc([N+](=O)[O-])ccc2N2CCOCC2)c(C)c1	·	-1.8	-3.7	·	·	·
COc1ccc2o/c(=N/NC(=O)c3cccs3)c(C(N)=O)cc2c1	-8.0	5.2	56.3*	6.2	0.0	0.6
Cc1ccc(NC(=O)CCN2CCCCC2)cc1	·	-63.4*	-67.9	·	·	·
CCOC(=O)c1cc(S(=O)(=O)N2CCCC2)cn1C	·	-7.9	-10.8	·	·	·
CN(C)/C=C1/OC(=O)C(C#N)=C1c1ccc(Cl)cc1	·	0.5	-6.4	·	·	·
CC1(C)Cc2c(sc3nc(C4CC4)n(N)c(=O)c23)CO1	12.0	-60.2*	-70.7	-1.1	·	0.5
CCOC(=O)c1c(NC(=O)C(NCCN(C)C)c2ccccc2)sc2c1CCCC2 (stereo not given)	·	2.9	10.0	·	·	·
O=C(Nc1ccc2c(c1)CCC2)c1cccs1	-21.4	26.0	55.3*	13.0	0.1	0.1
CC1(NC(=S)N(CCO)CCO)CCS(=O)(=O)C1 (stereo not given)	-18.6	1.5	6.4	-10.5	-0.2	4.6
O=C(N/N=C/C=C/c1ccco1)c1cccnc1	3.2	-8.5	-7.8	·	-0.1	-3.1
COC(C(=O)Nc1ccc(S(=O)(=O)Nc2cccc3ccccc23)cc1)c1ccccc1 (stereo not given)	2.6	40.4	55.0*	-25.0	-0.3	0.3
CCN(CC(=O)Nc1c(F)cccc1F)C(=O)CCN1C(=O)C2CC=CCC2C1=O (stereo not given)	·	-5.0	-15.0	·	·	·
CC(=O)NN1C(=O)c2ccc(Oc3ccc([N+](=O)[O-])cc3)cc2C1=O	-1.5	5.2	-10.5	·	0.3	0.0
CCCOc1ccc(/C(O)=C2/C(=O)C(=O)N(CCN(CC)CC)C2c2ccncc2)cc1 (stereo not given)	·	·	·	-0.8	·	·
CCn1c(CNc2ccc(Cl)cc2)nnc1SCc1ccccc1	-8.4	6.6	-3.8	·	-0.1	0.6
Oc1ccccc1/C=N/Nc1nn[nH]n1	-2.0	-74.7*	-78.7	9.7	·	2.0
CCOc1cc(/C=N/Nc2nnc(C)n2N)ccc1O	·	30.9	58.3*	·	·	·
Cc1cc(C(=O)NCCC2=CCCCC2)no1	-5.2	14.8	51.2*	13.7	-0.3	0.3
CSc1ccc(/C=N\Nc2nncn2N)cc1	·	37.3	94.9*	·	·	·
O=C1Nc2ccccc2/C1=C/c1cnc(-c2ccccc2)[nH]1	12.5	34.6	64.3*	1.9	·	-0.1
Cc1ccc(C(=O)Nc2ccccc2[N+](=O)[O-])cc1S(=O)(=O)N1CCOCC1	·	16.6	28.9	·	·	·
Cc1ccc(C=Nc2ccccc2C(N)=O)o1	-3.0	26.1	60.1*	-12.3	-0.2	-0.1
COc1ccccc1CNC(=O)C1CCCN(c2cnccn2)C1 (stereo not given)	·	2.7	-21.4	·	·	·
CC1Cc2ccccc2N1C(=O)/C=C/c1cccc(F)c1 (stereo not given)	-22.2	37.4	69.6*	16.1	0.3	0.5
SMILES	S1P4 antagonist	HSF1 inh	HSF1 activator	S1P3 antagonist	Hsp70 activator	S1P4 ag
COc1cc(NC(=O)c2cc3cccc(OC)c3o2)cc(C(=O)Nc2cccc(C(F)(F)F)c2)c1	·	-67.4*	-74.0	·	·	·
Clc1ccc(CNC2CCN(Cc3ccccc3)CC2)cc1	·	39.6	81.5*	·	·	·
CN(C)Cc1ccccc1Sc1ccc(O)cc1O	0.1	-8.4	10.2	8.1	-0.4	1.3
CC(C)CC(=O)N/C(N)=N/c1nc2ccccc2o1	-7.5	17.6	15.1	6.5	·	-1.3
COc1ccc(C(=O)/C=C/Nc2ccccn2)c(OC)c1	3.2	35.3	74.0*	-4.4	·	1.2
COc1cccc(CC(=O)N[C@@H](CCSC)c2nc3ccccc3[nH]2)c1	3.1	-53.7*	-65.5	-16.1	-0.2	0.0
COc1cc(O)oc1C=Nc1ccc(C(=O)O)cc1	-8.3	-61.7*	-64.4	-12.1	-0.2	-1.4
O=C1C2C3C=CC(CO)(O3)C2C(=O)N1c1ccccc1-c1ccccc1 (stereo not given)	31.1*	·	·	-17.8	-0.3	-2.2
CCOC(=O)Cc1csc(NC(=O)C(CC(C)C)NC(=O)C2CCCCC2)n1 (stereo not given)	-3.0	-4.9	4.6	3.0	0.2	-0.5
CCOC(=O)c1c(NC(=S)NNS(=O)(=O)c2ccc(Br)cc2)sc2c1CCCCC2	·	-4.6	-2.2	·	·	·
O=C1/C(=C\c2ccc([N+](=O)[O-])cc2)CCc2ccccc21	-6.7	28.8	60.3*	-0.4	-0.1	-0.9
Cc1ccc(NC(=O)c2cc(C)n(-c3ccccc3)c2C)cc1	-4.5	-81.5*	-83.2	1.8	-0.5	1.2
Cc1c(N(C)S(=O)(=O)c2cccc(C(=O)NC(C)C)c2)c(=O)n(-c2ccccc2)n1C	·	22.9	62.2*	·	·	·
CC1CC(=O)Nc2ccccc2N1S(=O)(=O)c1ccc(F)cc1F (stereo not given)	-8.3	2.4	-3.9	15.8	·	-0.2
Nc1ccc(Sc2ccc([N+](=O)[O-])cc2)cc1	12.9	-4.9	4.6	16.7	0.0	-0.5
CC(=O)N/C(=C\c1cccc([N+](=O)[O-])c1)C(=O)NC1CCCCC1	-9.7	-5.0	6.3	-4.4	-0.3	0.4
CCOC(=O)c1ccc(N=Nc2c(C)c(C#N)c(O)[nH]c2=O)cc1	-15.4	3.6	13.0	-26.1	0.3	-0.5
CCOc1ccc(CCN2C(=O)c3ccc(C(=O)O)cc3C2=O)cc1OCC	·	-1.8	-9.1	·	·	·
Cc1nnc(SCc2nnc(-c3cccs3)o2)n1C1CCCCC1	-12.6	7.5	2.1	-7.9	0.8	1.9
NC(=O)c1c(NC(=O)c2ccccc2C(=O)O)sc2c1CCCC2	·	-6.2	4.3	·	·	·
O=S(=O)(NCC1CCN(c2ccc(S(=O)(=O)N3CCOCC3)cc2)CC1)c1ccc(F)cc1	·	0.4	12.0	·	·	·
O=C1NC(CCc2ccccc2)C(=O)N1CCOc1cccc(Br)c1 (stereo not given)	-4.5	-13.1	3.8	-19.9	-0.2	-1.8
Cc1ccc(C(C)C)c(OCC(O)CN2CC(C)OC(C)C2)c1 (stereo not given)	-26.8	-6.2	4.6	-14.0	0.3	3.0
Cc1c(NS(=O)(=O)c2cc(C(=O)NCCN(C)C)ccc2Cl)c(=O)n(-c2ccccc2)n1C	·	-73.6*	-79.9	·	·	·
O=C(Nc1ccc(O)cc1)c1ccc(NC(=O)c2cccs2)cc1	·	19.8	64.7*	·	·	·
COc1ccc(CNC(=O)c2[nH]c(C)c(C(C)=O)c2C)cc1	·	-3.5	0.1	·	·	·
CC(C)CCNC(=O)CN(C(=O)CCC(=O)Nc1nccs1)c1ccc2c(c1)OCCO2	·	-61.7*	-63.2	·	·	·

Screening data (PubChem BioAssay)
